Compound activity deposited in PubChem by The Scripps Research Institute Molecular Screening Center.
Most compounds without a hit are left out; they make up all but 3.2% or so of the library.
MsrA inh: inhibitors of bovine MsrA; purified bovine MsrA, absorbance read-out; inhibition, % at 15.5 µM; hit rate 0.75% among 360,000;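 note: 0% = vehicle wells with enzyme and 100% = reference inhibitor wells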
rCAG RNA binder: binds r(CAG) RNA repeats; hit rate 1.3% among 370,000; r(CAG) RNA repeat, TO-PRO-1 dye displacement fluorescence; inhibition, % at 3 µM; AID 651821;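 active = inhibition above the plate cutoff, the mean of all test compounds on that plate plus 3 SD, cut at about 35% in these data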;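 note: 0% = DMSO alone and 100% = 100 µM mitoxantrone as full dye displacement; higher means more dye released from RNA so lower well fluorescence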
sPLA2-III inh: Blocks human group III sPLA2 activity | hit rate 0.56% among 370,000 | inhibition, % at 12.2 µM | Q9NZ20 | QFRET BODIPY PC-A2 liposome hydrolysis, fluorescence;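 active = inhibition above mean plus 3 SD of compounds lying within the high and low control bounds, cut at about 19% in these data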;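 note: 0% = median of test compound wells and 100% = no enzyme DMSO wells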
Target sequence (Q9NZ20 whole entry, looked up): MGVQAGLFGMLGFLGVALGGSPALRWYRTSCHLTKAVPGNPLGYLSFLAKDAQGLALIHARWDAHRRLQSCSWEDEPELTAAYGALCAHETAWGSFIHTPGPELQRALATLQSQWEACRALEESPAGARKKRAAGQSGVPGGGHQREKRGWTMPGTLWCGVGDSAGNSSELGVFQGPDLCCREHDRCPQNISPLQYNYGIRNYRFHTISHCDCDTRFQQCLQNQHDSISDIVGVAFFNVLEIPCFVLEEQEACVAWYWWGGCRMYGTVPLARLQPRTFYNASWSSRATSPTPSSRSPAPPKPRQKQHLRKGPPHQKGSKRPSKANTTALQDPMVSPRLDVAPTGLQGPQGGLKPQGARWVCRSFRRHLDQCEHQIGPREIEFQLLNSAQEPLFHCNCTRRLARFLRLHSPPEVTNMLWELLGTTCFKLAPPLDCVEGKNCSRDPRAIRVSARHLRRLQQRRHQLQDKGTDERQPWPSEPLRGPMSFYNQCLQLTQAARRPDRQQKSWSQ
MsrA act: activators of bovine methionine sulfoxide reductase A; purified bovine MsrA, absorbance read-out; activation, % at 10.6 µM; hit rate 0.3% among 360,000; in the data active = activation above about 7.5%;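 note: 0% = vehicle and 100% = reference activator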
PG9 Ab binder: PG9 antibody binding by small molecule | inhibition, % at 6.7 µM | TR-FRET gp120-PG9 antibody binding | AID 624416 | hit rate 0.43% among 360,000; in the data active = inhibition above about 8.5%
MsrA inh confirm: confirmation of bovine MsrA inhibitors. shares compounds with MsrA inh. purified bovine MsrA, absorbance read-out. inhibition, % at 15.5 µM. hit rate 41% among 2,300. AID 651822;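 note: coupled to thioredoxin reductase with NADPH and selenocystamine and DMSO as substrate; 0% = vehicle only and 100% = full effect of reference inhibitor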
Starred values were filed as active, the others as inactive; . = no result given. Cut-off read from the data, not from the text of the source, unless noted: active = inhibition above about 4.5%; inactive = the rest.

SMILES	MsrA inh	rCAG RNA binder	sPLA2-III inh	MsrA act	PG9 Ab binder	MsrA inh confirm
Cc1ccc(-c2nc3cc(C)c(Br)c(C)n3c2Cc2cccc(Cl)c2)cc1	.	.	.	-5	.	.
O=C(O)c1ccc(-c2nc3ccccc3s2)o1	5.2*	2	0	-4	1	4
COc1cc(/C=N/N=C/c2cc(OC)c(O)c(OC)c2)cc(OC)c1O	6.0*	-3	2	-11	-12	5.8*
O=[N+]([O-])c1cc(S(=O)(=O)Nc2ccccc2)ccc1NCc1ccccc1	0	7	-23	1	0	.
O=C([C@@H]1C[C@H]1c1ccccc1)N1CC[C@H]2[C@H](CCCN2Cc2cc(F)cc(F)c2)C1	.	3	-2	.	.	.
Clc1cncc(Cl)c1N/N=C/c1ccncc1	4.9*	-2	12	-5	2	4
O=C(N=C1N(Cc2ccccc2)C[C@]2(C=C3CCCCC3n3c(=O)n(-c4ccccc4)c(=O)n32)N1C(=O)OCc1ccccc1)c1ccccc1 (some centres undefined)	.	12	7	.	.	.
C=CCNc1nc(NCCNC(C)=O)c2sc(-c3ccccc3)cc2n1	4.7*	0	0	3	-1	1
COC(=O)[C@]12C[C@H](CC(=O)N3CCC(c4ccccc4)CC3)C(=O)N(Cc3ccco3)C1=C[C@H](COCc1ccccc1)O[C@@H]2C	.	10	2	.	.	.
CCCCCCC(=O)n1ccc2ccc(-c3ccc4ccn(Cc5ccc(OC)cc5)c4c3)cc21	.	18	2	.	.	.
CC(C)NC(=O)N[C@@H]1C[C@@H]2O[C@@H](CO)CC[C@@H]2O[C@@H]1CCc1ccc(-c2ccc(F)cc2)cc1	.	3	-17	.	.	.
C=CCn1c(SCc2c(C)noc2C)nc2sc3c(c2c1=O)CCCC3	0	20	-3	-2	1	.
COc1cc(-c2cc(-c3ccccc3)nc(SCC(=O)Nc3nccs3)c2C#N)cc(OC)c1OC	1	8	3	-7	-2	.
O=C(Nc1nccs1)c1cnc2sccn2c1=O	5.8*	2	-6	-10	2	5.7*
O=C(N/N=C/c1ccc([N+](=O)[O-])cc1)c1cc(C2CC2)[nH]n1	5.3*	2	4	-3	-2	5.3*
CC(C)(C)OC(=O)NCC(=O)Oc1cc2oc(=O)cc(-c3ccccc3)c2cc1Cl	2	9	-11	-5	4	.
CCN(CC)c1ccc(C=NCCc2ccc(S(N)(=O)=O)cc2)cc1	4.7*	1	8	-12	0	3
Oc1ccc(Cl)cc1N=Cc1sc2ccccc2c1Cl	-1	-3	4	-3	-3	.
CCC1(c2ccc(OC)cc2)NC(=O)N(CC(=O)c2ccc3c(c2)OCCO3)C1=O (centres undefined)	0	0	-8	-6	-2	.
Cc1ccc(/C=N/Nc2nncc(-c3ccccc3)n2)o1	5.8*	1	1	-18	-6	5.4*
COc1cc(/C=C/C(=O)Nc2ccc(C(C)=O)cc2)cc(OC)c1OC	4	2	-8	-16	-2	.
COc1cc(OC)cc(C2=Cc3ccc(OC)cc3C(CC(C)=O)N2c2ccc(C#CCCO)cc2)c1 (centres undefined)	1	7	-19	0	1	.
COc1cc(/C=C/C(=O)c2c(O)ccc3c(C)cc(=O)oc23)ccc1O	6.9*	25	-6	-8	0	6.1*
CCOc1cc(/C=C2\C(=O)N(c3ccc(C(N)=O)cc3)N=C2C)ccc1OC(=O)c1cccs1	.	.	.	2	.	.
O=C(CN1CCCc2ccccc21)NCc1ccc(Cl)cc1	.	5	12	.	.	.
SMILES	MsrA inh	rCAG RNA binder	sPLA2-III inh	MsrA act	PG9 Ab binder	MsrA inh confirm
Cc1ccc(S(=O)(=O)c2c(N)n(NC(=O)c3ccco3)c3nc4ccccc4nc23)cc1	4.8*	20	-11	0	2	2
COc1ccc(-c2nn(CCC(=O)O)cc2/C=C2\SC(N)=NC2=O)cc1OC	5.6*	12	12	-5	-1	3
CCOC(=O)CSC1=NC(=O)/C(=C\c2ccc(OC(C)=O)cc2)S1	5.4*	4	-4	-3	0	2
CCOC(=O)/C(C#N)=C/Nc1ccccc1OC(F)(F)F	11*	-5	0	0	1	7.1*
CCN(C(=O)COC(=O)c1cc([N+](=O)[O-])ccc1N1CCOCC1)c1ccccc1	9.8*	0	5	-1	3	5.5*
COc1ccc(S[C@]2(C(=O)N3CCCC3)CC(=O)N(S(=O)(=O)c3ccc(F)cc3)[C@@H]2c2ccc(OC)cc2)cc1	.	11	-7	.	.	.
COc1cccc2cc(C(=O)N3CC(C)OC(C)C3)c(=O)oc12 (centres undefined)	1	-3	9	-8	-1	.
COc1ccc(-n2c(O)cnc2Nc2nc(C)cc(C)n2)cc1OC	15*	-3	7	-3	2	6.5*
COc1cccc(N2CCN(C(=O)c3ccc(=O)oc3)CC2C)c1 (centres undefined)	4.9*	14	3	-8	0	4
Cc1ccccc1OCC(=O)Nc1ccc(S(=O)(=O)Nc2onc(C)c2C)cc1	1	31	-14	-14	-3	.
C=CC[C@@]1(c2ccc(Br)cc2OC)Oc2ccccc2-c2nccnc21	.	6	-4	.	.	.
CCOC(=O)C1(C)CCCN(C(=O)c2ccc(OC(F)F)cc2)C1 (centres undefined)	-1	-1	0	-2	-1	.
COC(=O)C(NC(=O)c1ccccc1)=C1C=C(C)OC(C)=C1	5.3*	0	4	0	0	4
COC(=O)Cc1[nH]n(-c2nc3ccccc3s2)c(=O)c1C(C)=Nc1ccc(C)cc1	0	10	-7	-4	-2	.
COc1cc(/C=C/C(=O)OC(C)C(=O)Nc2c(C)n(C)n(-c3ccccc3)c2=O)ccc1O (centres undefined)	5.9*	-2	12	-7	-1	3
Nc1ccc(-c2nc3ccc(N)cc3[nH]2)cc1	5.5*	3	3	-3	-15	4
Oc1ccc(/C=N/Nc2ncc(Br)cn2)c(O)c1	6.0*	4	-3	-4	-2	5.2*
O=C(Nc1ccon1)c1ccc(N2CCCCC2)c([N+](=O)[O-])c1	0	3	0	-2	0	.
Cc1nonc1C(=O)N/N=C/c1cc2c(cc1Br)OCO2	0	-4	2	-12	-2	.
CCCCOc1ccc(NC(=O)CN2CCN(CC)CC2)cc1	0	-7	0	-2	1	.
C(#CC1=CCCCC1)CNCc1ccccc1	.	3	6	.	.	.
CS(=O)(=O)N[C@@H]1C[C@@H]2O[C@@H](CO)CC[C@@H]2O[C@@H]1CCc1ccc(-c2ccccc2F)cc1	.	7	-19	.	.	.
COc1ccc(-n2cnc3ccccc32)cc1	-1	2	1	-5	-1	.
Cc1ccc(S(=O)(=O)/N=C/c2ccc(N(C)C)cc2)cc1	6.7*	-3	5	-12	0	2
Oc1ccc(C=NNC(=S)Nc2cccnc2)nc1	7.0*	1	-1	-3	-4	5.5*
O=C(N/N=C\c1cn(-c2ccccc2)nc1-c1ccccc1)c1ccc(Br)o1	6.4*	9	-12	-11	-2	2
O=S(=O)(CC1NCc2cc(F)ccc21)NCc1ccc(F)cc1 (centres undefined)	.	3	-1	.	.	.
COc1cccc(C2=CC(c3cccs3)n3nnnc3N2)c1 (centres undefined)	14*	2	-8	-2	-1	-1
Cc1ccc2c(c1)C(O)(CC(=O)/C=C/C=C/c1ccccc1)C(=O)N2 (centres undefined)	6.3*	-3	3	-7	-2	4
